Source: PubChem (National Center for Advancing Translational Sciences (NCATS))
A selection: hits, their analogues and other compounds. The true share with any hit is near 1%.
TRPML1 blocker: inhibitors of human TRPML1 channel. Q9GZU1. TRPML1-inducible cells, Ca2+ dye fluorescence, FDSS; active compounds read low; inhibition of EC80 agonist-evoked calcium signal. activity change, negative = inhibition, % (no concentration beside the values). hit rate 0.02% among 390,000; in the data active means activity change below about -50%; inconclusive means between about -30% and that limit;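 further: stimulus is agonist 54-4 at its EC80 concentration; on the % scale 0 is the no-effect control and ±100 the full control effect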
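Calcium fluorescence in TRPML1-DL cells induced overnight with Tet: a 110 s read after compound pin addition, then a 110 s antagonist read after challenge with 54-4 at 4 uM final (EC80).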
hERG WT inh: KCNH2 (human, wildtype) channel inhibition; Q12809; U2OS, BacMam KCNH2, thallium flux FluxOr; active compounds read low; activity change, % at 1.84 µM; hit rate 0.37% among 340,000;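 active means maximum activity change below -70%; inconclusive means maximum activity change between -70% and -50%; inactive means maximum activity change above -50%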; further: on the % scale 0 is the no-effect control and ±100 the full control effect
Target sequence (Q12809 whole entry, looked up): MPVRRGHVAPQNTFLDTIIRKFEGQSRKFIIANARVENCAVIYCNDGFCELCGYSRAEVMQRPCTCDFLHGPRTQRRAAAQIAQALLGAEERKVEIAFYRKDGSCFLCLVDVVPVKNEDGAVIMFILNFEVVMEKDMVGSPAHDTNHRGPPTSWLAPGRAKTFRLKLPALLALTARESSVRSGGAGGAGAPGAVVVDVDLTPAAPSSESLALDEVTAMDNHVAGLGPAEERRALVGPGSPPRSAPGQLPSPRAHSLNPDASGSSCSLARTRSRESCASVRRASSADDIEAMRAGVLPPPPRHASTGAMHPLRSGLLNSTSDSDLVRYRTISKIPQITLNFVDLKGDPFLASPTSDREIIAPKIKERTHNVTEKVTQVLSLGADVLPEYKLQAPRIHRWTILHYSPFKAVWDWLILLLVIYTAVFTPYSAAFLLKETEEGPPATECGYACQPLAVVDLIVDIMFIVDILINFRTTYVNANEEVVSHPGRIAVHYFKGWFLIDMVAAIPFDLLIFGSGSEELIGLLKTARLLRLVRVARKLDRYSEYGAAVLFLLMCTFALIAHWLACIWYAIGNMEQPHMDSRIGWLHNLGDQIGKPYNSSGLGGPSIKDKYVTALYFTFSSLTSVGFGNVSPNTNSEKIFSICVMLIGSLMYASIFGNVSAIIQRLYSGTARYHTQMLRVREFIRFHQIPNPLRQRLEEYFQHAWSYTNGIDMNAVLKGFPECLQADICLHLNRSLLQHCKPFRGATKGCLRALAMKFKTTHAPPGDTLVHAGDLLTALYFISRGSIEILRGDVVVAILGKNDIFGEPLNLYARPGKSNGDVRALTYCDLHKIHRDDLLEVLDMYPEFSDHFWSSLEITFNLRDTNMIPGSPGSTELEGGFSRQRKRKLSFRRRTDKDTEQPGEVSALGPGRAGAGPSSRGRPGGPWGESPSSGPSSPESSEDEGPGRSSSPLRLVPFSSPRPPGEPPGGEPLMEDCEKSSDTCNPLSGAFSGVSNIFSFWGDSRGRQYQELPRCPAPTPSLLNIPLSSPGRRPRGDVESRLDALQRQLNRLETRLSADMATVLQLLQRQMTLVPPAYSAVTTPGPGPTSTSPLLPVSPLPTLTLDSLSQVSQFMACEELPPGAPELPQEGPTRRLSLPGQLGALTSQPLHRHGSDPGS
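U2OS cells were transduced with wild-type KCNH2 virus (2.03 x 10^8 / mL) for 4 h at room temperature, then cultured overnight at 37 C. Thallium flux was read with FluxOr dye. Rate constants were normalized to DMSO controls.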
PTAP TSG101 blk: blocks PTAP/TSG101 interaction to inhibit HIV-1 budding; Q99816; Fluorescence polarization, FITC-PTAP peptide / Tsg101 binding; Potency, µM (highest dose often 115 µM), for the others: at the top dose activity change, negative = inhibition, actives largely listed as inhibitors; 340,000 tested, under 10 active; AID 493005; active means well fitted inhibition curve with a large enough effect in the main read-out, with a control signal flat, not every such curve was filed as active; inconclusive means small, poorly fitted or top-dose-only effect, or effect the other way, or a change in a side signal; inactive means no such curve, though single readings can be large or run the other way; further: potency means the concentration at half of the fitted maximal effect; % of control where 0% means no effect
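Compounds were pin-transferred onto Tsg101 binding domain (10 uM final) in HEPES pH 7.5 buffer, then FITC-PTAP peptide was added at 50 nM final. After 20 min at RT, polarization reported peptide displacement across a qHTS concentration series.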
TRPML1 agonist: agonists of human TRPML1 channel. Q9GZU1. TRPML1-expressing cells, Ca2+ dye fluorescence, FDSS. activation, % (concentration not given with the values). hit rate 0.12% among 410,000; in the data active means activation above about 50%; inconclusive means mostly about 30% to 49%; further: 0% is about no effect
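Tetracycline-induced TRPML1-DL cells are seeded and incubated overnight before loading with a no-wash Ca2+ dye and quencher. Agonist activity is taken from the 110 s fluorescence read following compound pin-transfer on an FDSS, before EC80 54-4 challenge.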
KCNH2 3.1 block: inhibitors of human KCNH2 3.1 potassium channel isoform | activity change, % (tested at about 1.8 µM) | hit rate 0.95% among 340,000 | U2OS KCNH2 3.1, thallium flux FluxOr; active compounds read low;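 active means maximum activity change below -70%; inconclusive means maximum activity change from -70% to -50%; inactive means maximum activity change above -50%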;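 further: thallium influx rate constant from kinetic fluorescence after stimulation buffer; on the % scale 0 is the no-effect control and ±100 the full control effect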
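Thallium flux read-out: FluxOr dye with Red40 quencher in HBSS/HEPES, 45 min at RT. Rate constants from kinetic reads were normalized to positive and negative DMSO controls. Cells: U2OS virally expressing the 3.1 isoform.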
Glioma ERSR ind: inducers of ER stress response in human glioma cells. U87-MG GRP78 promoter luciferase reporter, 16 h. Potency, µM, for inactives: at the top dose activation, actives largely listed as activators. hit rate 0.02% among 420,000. AID 602332; active means well fitted activation curve with a large enough effect; inconclusive means small, poorly fitted or top-dose-only effect; inactive means no such curve, though single readings can be large or run the other way; further: potency means the concentration at half of the fitted maximal effect; series mostly up to about 76 µM; % of control where 0% means no effect; nearly all actives have a fitted effect of over 35% in size
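Stably transfected U87-MG human glioma cells carrying a GRP78-based luminescent sensor were seeded at 1000 cells/well, pin-dosed with compounds and incubated 16 h. Luciferase reagent was then added, and end-point luminescence was read after 10 min at room temperature.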
Numbers without * were called inactive; ? = inconclusive; · = not tested or not shown.

SMILES	TRPML1 blocker	hERG WT inh	PTAP TSG101 blk	TRPML1 agonist	KCNH2 3.1 block	Glioma ERSR ind
Fc1ccc(C(OCCN2CCCC2)c2ccc(F)cc2)cc1	2.8	7.9	0.4%	1.5	-76.7*	-3.6%
C[C@]12CC[C@@H]3c4ccc(OC(=O)N(CCCl)CCCl)cc4CC[C@@H]3[C@H]1CC[C@@H]2OP(=O)(O)O	·	·	·	·	·	-4.1%
COc1ccccc1OCC(=O)N1CCCC(N2CCN(c3ccc(F)cc3)CC2)C1 (stereo not drawn)	-21.8	18.6	·	1.0	2.1	1.0%
CCCCCSc1cc(OC)c(CCN(C)C)cc1OC	-4.0	14.2	-2.3%	-0.5	-70.5*	-1.3%
O=c1cc(C(F)(F)F)c2cc3c4c(c2o1)CCCN4CCC3	-1.1	-71.8*	?	106.0*	-108.6*	-5.9%
Cc1ccc(OCC(=O)N2CCCC(N3CCN(c4ccc(F)cc4)CC3)C2)cc1 (stereo not drawn)	-1.1	-43.3	-1.0%	-1.0	-86.2*	2.2%
CCON=C(CC)C1=C(O)CC(c2c(C)cc(C)cc2C)CC1=O (stereo not drawn)	·	·	·	·	·	-3.2%
Nc1ccc2ccc3cccc[n+]3c2c1	-7.1	9.8	?	86.7*	14.7	-0.1%
C[C@]12CCC(=O)C=C1CC[C@H]1C2CC[C@@]2(C)[C@@H]1CC[C@]2(C)O (stereo partly drawn)	·	·	·	·	·	-2.5%
CC(N)C(=O)c1ccccc1 (stereo not drawn)	·	·	·	·	·	-2.5%
CCCCCCn1c(O)c(C=NC2CCN(Cc3ccccc3)CC2)c(=O)[nH]c1=O	-2.9	-0.7	-0.8%	0.7	-95.1*	-1.3%
O=C(NCC1=C(c2ccc3ccccc3c2)C[C@@H]2CC[C@H]1N2Cc1ccco1)c1ccncc1	2.4	16.3	·	-0.2	-31.3	-6.9%
O=C(CCCN1CCC(n2c(=O)[nH]c3ccccc32)CC1)c1ccc(F)cc1	0.3	-11.1	1.1%	-0.7	-70.6*	-3.5%
COc1cccc(C(=O)CCN[C@@H](C)[C@H](O)c2ccccc2)c1	·	·	·	·	·	-11.2%
O=C(Nc1ccc(Br)cc1C(=O)c1ccccc1Cl)c1ccccc1F	-24.4	·	·	77.4*	·	-0.9%
O=C1C(Cl)=C(Cl)C(=O)C(Cl)=C1Cl	·	·	·	·	·	-11.1%
CC(=O)[C@@]1(O)CC[C@@H]2[C@@H]3CCC4=CC(=O)CC[C@]4(C)[C@]3(F)[C@@H](O)C[C@@]21C	·	·	·	·	·	-4.2%
CCOC(=O)C1(CCc2ccccc2)CCN(Cc2ccc3c(c2)OCCO3)CC1	-6.3	-43.4	-4.0%	1.8	-112.9*	-5.3%
CCCCCn1c(=O)c(C(=O)NCc2ccncc2)c(O)c2ccccc21	-6.4	-74.7*	-5.4%	0.4	-12.9	-3.7%
C=CCNC(=S)N1Cc2cc(Br)ccc2-n2nncc2C1	·	·	·	-0.4	·	-5.6%
O=C(NCC1=C(c2ccc3ccccc3c2)C[C@@H]2CC[C@H]1N2Cc1ccco1)c1ccc([N+](=O)[O-])cc1	33.8	-40.7	·	0.5	-98.9*	-7.0%
c1ccc(CCCN2CCN(CCOC(c3ccccc3)c3ccccc3)CC2)cc1	-3.2	?	-11.3%	0.8	-117.0*	-6.9%
c1cc2c(cc1[C@H]1OCC3C1CO[C@@H]3c1ccc3c(c1)OCO3)OCO2 (stereo partly drawn)	19.3	17.5	-0.9%	1.2	-70.5*	4.2%
O=P(Oc1ccccc1)(Oc1ccccc1)C(O)c1ccccc1 (stereo not drawn)	18.2	5.8	-3.0%	-0.6	2.9	-4.6%
CCCCn1c(=O)c(C(=O)NCc2ccc(Cl)cc2)c(O)c2ccccc21	-7.1	14.7	-0.4%	0.5	1.8	1.2%
COc1ccc(CNCCc2c(C)[nH]c3ccc(OC(F)(F)F)cc23)c(OC)c1	19.1	4.2	-0.9%	4.6	-77.7*	-6.7%
CCOC(=O)C1(CCc2ccccc2)CCN(Cc2ccc(NC(C)=O)cc2)CC1	-4.3	-3.3	-0.3%	0.4	-5.9	-4.7%
COC[C@H]1OC(=O)c2coc3c2[C@@]1(C)C1=C(C3=O)[C@H]2CCC(=O)[C@@]2(C)C[C@H]1OC(C)=O	·	·	·	·	·	-10.9%
CO/C1=C\C(C)=C\[C@@H](C)[C@@H](O)[C@@H](C)C/C(C)=C/C=C/[C@H](OC)[C@@H]([C@@H](C)[C@@H](O)[C@H](C)[C@@]2(O)C[C@@H](O)[C@H](C)C(C(C)C)O2)OC1=O (stereo partly drawn)	·	·	·	·	·	3.1%
Cc1ccsc1C(=O)C1CCCN(Cc2cccn2-c2ccccn2)C1 (stereo not drawn)	32.9	-26.1	0.3%	0.2	-75.3*	-4.1%
